According to PubChem BioAssay AID588458 (Sanford-Burnham Center for Chemical Genomics, 2011):
Out of some 360,000 compounds screened, about 3,000 (0.83%) were called active. Rule as the data show it: active = inhibition above about 50%; inactive = the rest. For the sample, actives were picked, then their nearest neighbours and some compounds at random.

target: DNA (cytosine-5)-methyltransferase 1 (Homo sapiens) (UniProt P26358); test: human DNMT1 methyltransferase inhibitors, primary screen, biochemical, molecular beacon, fluorescence, HinP1I cleavage, uHTS (AID 588458); conditions: at 10 µM, hits give high values
Sequence (P26358 504-1616 limits assumed): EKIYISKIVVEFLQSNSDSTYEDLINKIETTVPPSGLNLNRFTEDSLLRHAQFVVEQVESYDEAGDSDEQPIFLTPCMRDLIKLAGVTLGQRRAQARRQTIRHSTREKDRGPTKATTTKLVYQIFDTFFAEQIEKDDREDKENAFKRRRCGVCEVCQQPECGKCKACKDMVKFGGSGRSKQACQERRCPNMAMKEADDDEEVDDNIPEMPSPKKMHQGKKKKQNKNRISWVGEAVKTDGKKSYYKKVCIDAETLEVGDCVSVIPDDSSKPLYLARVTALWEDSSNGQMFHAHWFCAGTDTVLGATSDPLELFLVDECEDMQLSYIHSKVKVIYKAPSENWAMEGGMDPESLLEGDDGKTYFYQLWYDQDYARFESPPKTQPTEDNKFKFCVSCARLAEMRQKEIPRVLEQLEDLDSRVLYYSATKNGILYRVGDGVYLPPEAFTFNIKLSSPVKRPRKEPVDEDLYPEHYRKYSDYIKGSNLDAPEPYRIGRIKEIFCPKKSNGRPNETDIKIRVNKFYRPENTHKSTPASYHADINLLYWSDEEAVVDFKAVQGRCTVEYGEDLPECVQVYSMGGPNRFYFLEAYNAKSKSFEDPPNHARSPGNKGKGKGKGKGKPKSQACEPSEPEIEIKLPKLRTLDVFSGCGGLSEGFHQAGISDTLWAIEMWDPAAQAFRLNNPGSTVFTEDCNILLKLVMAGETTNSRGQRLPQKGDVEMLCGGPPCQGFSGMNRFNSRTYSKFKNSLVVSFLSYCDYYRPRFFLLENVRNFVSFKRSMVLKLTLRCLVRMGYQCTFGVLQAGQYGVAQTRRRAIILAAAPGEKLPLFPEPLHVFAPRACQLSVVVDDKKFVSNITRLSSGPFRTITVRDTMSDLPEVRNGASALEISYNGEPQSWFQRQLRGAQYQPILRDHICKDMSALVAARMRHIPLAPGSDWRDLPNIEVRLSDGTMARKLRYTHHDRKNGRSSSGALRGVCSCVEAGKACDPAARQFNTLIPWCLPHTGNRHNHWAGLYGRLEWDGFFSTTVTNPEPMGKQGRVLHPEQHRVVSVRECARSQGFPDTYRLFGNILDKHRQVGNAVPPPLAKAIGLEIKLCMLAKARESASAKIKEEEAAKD

| SMILES | inhibition (reported as % activation of signal) |
| --- | --- |
| O=C(CN1C(=O)c2cccnc2Oc2ccc(Cl)cc21)NCCc1ccccc1 | -0.09% (inactive) |
| O=S(=O)(NCCc1ccc(Cl)cc1)c1cccs1 | -0.79% (inactive) |
| CC(C)NC(=O)NC(=O)COC(=O)c1ccc(NC(=O)CC#N)cc1 | -1.52% (inactive) |
| Cc1ccc(SCC(=O)NC(=O)NCc2ccco2)c(C)c1 | 48.3% (inactive) |
| C=C(Br)CN1CCN(CC(=C)Br)CC1 | 1.67% (inactive) |
| COc1ccc(CC(=O)Nc2ccc(-c3nnc(-c4ccccc4)o3)cc2)cc1 | 63.9% (active) |
| O=C(COC(=O)/C=C/c1cccc(Cl)c1)NCCc1ccccc1 | -1.37% (inactive) |
| COc1ccccc1CCNC(=O)C1CCN(C(=O)/C=C/c2ccccc2)CC1 | -0.55% (inactive) |
| O=C(CCS(=O)(=O)c1ccc(Br)cc1)NCCc1ccc(Cl)cc1 | 68.7% (active) |
| CC(=O)Nc1ccc(SCC(=O)NC(=O)c2ccc(Cl)cc2)cc1 | 69.8% (active) |
| C=CCOC(=O)C1=C(C)NC(C)=C(C(=O)OCC=C)C1c1cccs1 | 13.3% (inactive) |
| COCCNC(=O)C1(C)CCCN(Cc2cccc(F)c2)C1 (stereo not given) | -1.11% (inactive) |
| Nc1cc2c(cc1Br)-c1ccc(F)cc1C2=O | 71.6% (active) |
| O=C(CCc1nnc2ccc(NCc3ccco3)nn12)Nc1cc(F)ccc1F | 29.7% (inactive) |
| CC(=O)NC1C(Oc2ccc(C)cc2)OC2COC(c3ccco3)OC2C1O (stereo not given) | 3.51% (inactive) |
| COc1ccc(C)cc1NC(=O)c1cc(-c2ccccc2)nc2c1cnn2C(C)C | -4.87% (inactive) |
| CCn1ccnc1CNC(=O)CC1C(=O)NCCN1Cc1ccc(F)cc1Cl (stereo not given) | -0.81% (inactive) |
| COc1ccccc1-c1oc2ccccc2c1C#CCCCCO | -0.24% (inactive) |
| Cc1cccc(NC(=S)N2CCC(c3nc4ccccc4s3)CC2)c1 | -5.14% (inactive) |
| c1ccc2c(-c3nn4nnnc4c4ccccc34)cccc2c1 | -1.65% (inactive) |
| COc1ccc(NC(=O)CCC(=O)Nc2cc(OC)c(NC(=O)c3ccco3)cc2OC)c(OC)c1 | -1.01% (inactive) |
| CC1CCCCC1NC(=O)c1cc(=O)[nH]c2ccccc12 (stereo not given) | 3.02% (inactive) |
| Cn1cccc1Cc1nnc(SCC(=O)NCc2ccc3c(c2)OCO3)n1CCc1ccccc1 | 6.75% (inactive) |
| CC(C)(C)C1C/C(=C/c2ccco2)C(=O)/C(=C/c2ccco2)C1 (stereo not given) | 95.9% (active) |

| SMILES | inhibition (reported as % activation of signal) |
| --- | --- |
| C/C(=N\Nc1ccccc1)c1cccs1 | -15% (inactive) |
| O=C(CCN1C(=O)C2C3C=CC(C3)C2C1=O)Oc1ccc2ccccc2c1 (stereo not given) | -3.47% (inactive) |
| CC(=O)OC[C@@H]1CN(Cc2ccccc2)C[C@H](n2cnc3c(NCc4ccco4)ncnc32)O1 | -4.87% (inactive) |
| O=C(NCC(O)c1nc2ccccc2[nH]1)c1ccc(Br)cc1 (stereo not given) | -1.63% (inactive) |
| O=C(NNC1=NCCC1)c1cccc(S(=O)(=O)N2CCCCC2)c1 | 2.1% (inactive) |
| CCCCC(=O)Nc1c2c(nn1-c1ccc([N+](=O)[O-])cc1)CS(=O)(=O)C2 | 0.28% (inactive) |
| O=C(NC1CCCC1)C(NS(=O)(=O)c1ccc(Br)s1)c1ccccc1 (stereo not given) | 3.01% (inactive) |
| Nc1nc2c(ncn2[C@@H]2O[C@H](CNS(=O)(=O)N3CCc4ccccc4C3)[C@@H](O)[C@H]2O)c(=O)[nH]1 | 0.15% (inactive) |
| CCN(CC)c1ccc(NC(=O)c2ccc(Cl)nc2)cc1 | -2.12% (inactive) |
| Cc1ccc(NC(=O)c2cnc(SCC(=O)NCC3CCCO3)n(C)c2=O)cc1 (stereo not given) | -0.68% (inactive) |
| CCCN1Cc2cccc(C(=O)NCc3ccccc3)c2C1=O | 0.1% (inactive) |
| Cc1ccc2nc(-c3ccco3)c(Cc3cccc(Cl)c3)n2c1 | -0.88% (inactive) |
| COc1ccc(NC(=O)CC2C(=O)NC3CCCCC3N2C(=O)c2ccc(F)cc2)cc1 (stereo not given) | 4.5% (inactive) |
| CCN(C(=O)CSc1nnc2ccccn12)C1CCS(=O)(=O)C1 (stereo not given) | 3.22% (inactive) |
| CCOc1cc(NC(=S)NCc2ccco2)c(OCC)cc1NC(=O)c1ccco1 | -8.9% (inactive) |
| Cc1cc(N2CCCC2)ccc1NC(=O)COc1ccc(Cl)cc1 | 59.6% (active) |
| NC1=CC(=O)C(=O)c2cccnc21 | 100% (active) |
| CCN1CCN(C(=O)N[C@@H](C(=O)N[C@@H]2C(=O)N3C(C(=O)O)=C(CSc4nnnn4C)CS[C@H]23)c2ccc(O)cc2)C(=O)C1=O | 1.74% (inactive) |
| COc1ccc(NC(=O)COc2ccc(C(=O)OCC(=O)N(C)C3CCS(=O)(=O)C3)cc2OC)cc1 (stereo not given) | 8.48% (inactive) |
| COc1ccc(Br)cc1/C=N/Nc1ccc(S(=O)(=O)Nc2ccccc2C(=O)O)cc1[N+](=O)[O-] | 97.5% (active) |
| O=C(COC(=O)/C=C/c1cn(-c2ccccc2)nc1-c1cccnc1)Nc1ccc(Cl)cc1Cl | 56% (active) |
| CCCCN1C(=O)/C(=C/C=C2/C=Cc3ccccc3N2CC)SC1=S | 3.13% (inactive) |
| CC1(C(=O)NCc2ccc3c(c2)OCO3)CCN1CCc1ccccc1 (stereo not given) | 0.65% (inactive) |
| CC(C)N=C1CCCC1C(=S)SSC(=S)C1CCCC1=NC(C)C (stereo not given) | -10.8% (inactive) |

| SMILES | inhibition (reported as % activation of signal) |
| --- | --- |
| Cc1ccc(O)c(/C=N/NC(=O)COc2ccc3c(C)cc(=O)oc3c2)c1 | 59.9% (active) |
| CCN1C(=O)c2cccc3c(N)ccc1c23 | 51.2% (active) |
| CCN1CCN(Cc2nc3c(c(=O)n(C)c(=O)n3C)n2CC(=O)c2ccccc2)CC1 | 75.4% (active) |
| O=C(CC1C(=O)NCCN1Cc1ccc(-c2ccccc2)cc1)NCc1ccncc1 (stereo not given) | -12.2% (inactive) |
| Cc1ccc(/C=C/C(=O)OCC(=O)Nc2cccnc2Cl)cc1 | 0.14% (inactive) |
| COc1cccc(N2CCN(C(=O)C3CCCN(S(=O)(=O)c4cnc[nH]4)C3)CC2)c1 (stereo not given) | -15.4% (inactive) |
| CCc1nn(-c2cc(Oc3cccc4ccccc34)nc(-c3ccccc3)n2)c(N)c1C#N | 56.2% (active) |
| O=C(COC(=O)CCC(=O)c1cccs1)NCc1ccco1 | 72.8% (active) |
| O=C(NCc1ccncc1)c1ccc(NS(=O)(=O)c2cccc([N+](=O)[O-])c2)cc1 | -0.75% (inactive) |
| O=C(COC(=O)Cn1cnc2ccccc21)Nc1cccc2c1C(=O)c1ccccc1C2=O | 27.5% (inactive) |
| O=C(c1ccco1)N1CCN(C(=O)C2CCCN(S(=O)(=O)c3cccc4nsnc34)C2)CC1 (stereo not given) | 0.5% (inactive) |
| COc1cc(NS(=O)(=O)c2ccc(N/C=C(\C=O)c3nc4cc(Cl)ccc4o3)cc2)nc(OC)n1 | -2.63% (inactive) |
| O=C(NC1(C(F)(F)F)NC(=O)N(Cc2cccnc2)C1=O)c1ccccc1Cl (stereo not given) | 5.41% (inactive) |
| CC(=O)NCCc1ccc(S(=O)(=O)N(C)C2CCS(=O)(=O)C2)cc1 (stereo not given) | 0.81% (inactive) |
| Cc1nnc(N/N=C/c2ccccn2)[nH]c1=O | 5.44% (inactive) |
| COc1ccc(NC(=O)CN(C)C(=O)c2ccc(COc3ccccc3)o2)cc1 | 1.54% (inactive) |
| CC(Oc1ccccc1)C(=O)Nc1oc(-c2ccco2)c(-c2ccco2)c1C#N (stereo not given) | 63.1% (active) |
| CCOc1cc(/C=C/C(=O)OCC(=O)NCCN2C(=O)CSC2=O)ccc1OCC(C)C | 8.03% (inactive) |
| CN1CCN(C(=O)C(=O)c2cn(CC(=O)N3CCCC3)c3ccccc23)CC1 | 1.12% (inactive) |
| COc1ccc(C)cc1N(C(=O)Cn1nnc(-c2ccc(C)o2)n1)C(C(=O)NC1CCCC1)c1ccncc1 (stereo not given) | 0.4% (inactive) |
| C=CCC[C@H](Cc1ccc(F)cc1)C(=O)OC[C@@H](Cc1c[nH]c2ccccc12)NC(=O)[C@H](CC=C)CC(=O)N[C@H](CO)Cc1ccccc1 | 4.02% (inactive) |
| CC(C)n1ncc2c(C(=O)N3CCN(Cc4cccs4)CC3)cc(C3CC3)nc21 | 2.36% (inactive) |
| COc1ccc2[nH]c3nc(SCC(=O)NC4CC4)nnc3c2c1 | 2.16% (inactive) |
| O=C(CCC1CCCN(C(=O)c2ccc(F)c(F)c2)C1)N1CCN(c2ccccn2)CC1 (stereo not given) | 3.2% (inactive) |

| SMILES | inhibition (reported as % activation of signal) |
| --- | --- |
| O=C(COc1ccccc1)Nc1ccc(F)cc1 | 2.46% (inactive) |
| COc1ccc(CCNC(=O)C(=O)NCC2OCCN2S(=O)(=O)c2ccc(OC)c(C)c2)cc1 (stereo not given) | -5.69% (inactive) |
| c1ccc(Cc2c(-c3ccco3)nc3c4ccccc4ccn23)cc1 | -16.2% (inactive) |
| O=C1CC(c2ccccc2)CC(O)=C1C=NCCN1CCOCC1 (stereo not given) | 0.18% (inactive) |
| O=C(CCC1CCCC1)N=C1SC2CS(=O)(=O)CC2N1Cc1ccccc1 (stereo not given) | 14.4% (inactive) |
| O=C(CCC(=O)N1CCCC1)Nc1ccc([N+](=O)[O-])cc1 | 0.7% (inactive) |
| CCCNC(=O)C1(C)CCN1C(=O)Cc1ccc(-c2ccccc2)cc1 (stereo not given) | -1.26% (inactive) |
| Cc1ccn2c(=O)nc(SCC(=O)NCc3ccc(F)cc3)nc2c1 | -6.32% (inactive) |
| CC(CO)N1CCS(=O)(=O)CC1 (stereo not given) | 4.55% (inactive) |
| COc1ccc(-c2cc(NC=O)c3ncc(-c4cc(OC)c(OC)c(OC)c4)n3c2)c(OC)c1 | -21.8% (inactive) |
| O=C(Nc1nonc1-c1ccc(Cl)cc1)c1ccco1 | 9.05% (inactive) |
| COc1ccc(CN2C[C@H]3CON(C)[C@H]3C[C@H]2c2ccc(-c3cccc(F)c3)cc2)cc1 | -13.2% (inactive) |
| CCOC(=O)c1c(-c2cccc(N)c2)cn2ccccc12 | 2.56% (inactive) |
| N#Cc1cc([N+](=O)[O-])ccc1NCC1CCCO1 (stereo not given) | 0.79% (inactive) |
| O=C(CCN1C(=O)C2C3CCC(C3)C2C1=O)Nc1ccc(Cl)cc1Cl (stereo not given) | -0.32% (inactive) |
| CN(C(=O)CC1C(=O)NCCN1Cc1ccc(F)cc1Cl)C1CCCCC1 (stereo not given) | -5.76% (inactive) |
| O=[N+]([O-])c1cc(S(=O)(=O)Nc2cccc(Cl)c2)ccc1N=Nc1c(O)[nH]c2ccccc12 | 56.3% (active) |
| CC1=C(C(=O)N2CCOCC2)CC(CC(=O)NCc2cccs2)C(=O)N1CCCN1CCCC1=O (stereo not given) | 6.83% (inactive) |
| Cc1csc(OCC(=O)Nc2ccc(C)c(C)c2)n1 | -0.47% (inactive) |
| O=C(Nc1cccc2cccnc12)c1ccc2sc([C@H]3C[C@H](O)[C@@H](CO)O3)nc2c1 | -5.28% (inactive) |
| OC[C@H]1O[C@@H](c2nc(-c3nc(-c4ccc(F)cc4)no3)cs2)[C@H](O)[C@@H](O)[C@H]1O | 0.63% (inactive) |
| O=C(CO/N=C/c1ccccc1O)NNC(=O)c1ccccc1Cl | -2.54% (inactive) |
| CCCNC(=O)c1cc(C2CCCN(C(=O)c3ccc4c(c3)CCO4)C2)on1 (stereo not given) | -0.91% (inactive) |
